# The source made the active and inactive calls. The calls were made as follows: active = hit-call score of the fitted dose curve at least 0.9, where 1 is the maximum; inactive = score below 0.9.
# Legend:
# [1] = ATG_GLI_CIS: Attagene CIS-FACTORIAL HepG2 Assay for human Zinc Finger Protein GLI1 (AID 2282945); details: HepG2, Attagene cis-factorial reporter mRNA, GLI element; actives raise or lower the signal
# Procedure, shortened: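 Bidirectional curve fits relative to DMSO, using reporter mRNA levels from RT-PCR plus capillary electrophoresis. Cells were HepG2 transiently carrying cis-regulated reporter constructs, harvested 24 h after dosing.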
# [2] = ATG_GRE_CIS: Attagene CIS-FACTORIAL HepG2 Assay for human Glucocorticoid Response Elements (GRE) (AID 2282947); details: HepG2 GRE cis-reporter, Attagene multiplex mRNA; actives raise or lower the signal
# Procedure, shortened: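 Transient MRTU transfection of human HepG2 liver cells; cis-regulated reporters report endogenous factors. 24 h dosing → RNA isolation → RT-PCR → 6-FAM primer extension → HpaI cut → CE fragment analysis. Bidirectional fit, DMSO negative control.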
# [3] = ATG_ISRE_CIS: Attagene CIS-FACTORIAL HepG2 Assay for human Interferon Regulatory Factor 1 (IRF1) binding to an Interferon-Stimulated Response Element (ISRE) (AID 2282948); details: HepG2 ISRE cis-reporter (Attagene), mRNA transcription readout; actives raise or lower the signal
# Procedure, shortened: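 HepG2 cells transiently transfected with multiplexed cis-promoter reporter units; after 24 h compound exposure, reporter mRNA quantified by RT-PCR, FAM labelling, HpaI digestion and capillary electrophoresis. Bidirectional fit versus DMSO baseline.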
# [4] = ATG_M_32_CIS: Attagene CIS-FACTORIAL HepG2 Assay for M32 Transcription Factor (Internal Marker) (AID 2282949); details: HepG2 Attagene cis-factorial M32 reporter, mRNA; actives raise or lower the signal;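 also: background control marker of the multiplexed CIS panel rather than a real target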
# Procedure, shortened: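 Fluorescent capillary electrophoresis peaks of HpaI-digested, FAM-labelled RT-PCR reporter products give the signal. Source: transiently transfected human liver HepG2 cells, 24 h after chemical dosing; bidirectional fitting against DMSO.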
# [5] = ATG_M_06_CIS: Attagene CIS-FACTORIAL HepG2 Assay for M06 Transcription Factor (Internal Marker) (AID 2282950); details: HepG2 Attagene CIS-FACTORIAL M06 internal marker reporter; actives raise or lower the signal
# Procedure, shortened: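 One of many multiplexed endpoints: HepG2 reporter mRNA after 24 h dosing, detected by RT-PCR and capillary electrophoresis fluorescence; gain or loss of signal analysed against DMSO.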
# [6] = molecular target: Hypoxia-inducible factor 1-alpha (Homo sapiens) (UniProt Q16665); assay: ATG_HIF1a_CIS: Attagene CIS-FACTORIAL HepG2 Assay for human Hypoxia Inducible Factor 1 (HIF1A) (AID 2282951); details: HepG2 Attagene cis-factorial HIF1a reporter transcription; actives raise or lower the signal
# Sequence of Hypoxia-inducible factor 1-alpha (Homo sapiens) (Q16665 whole entry, looked up): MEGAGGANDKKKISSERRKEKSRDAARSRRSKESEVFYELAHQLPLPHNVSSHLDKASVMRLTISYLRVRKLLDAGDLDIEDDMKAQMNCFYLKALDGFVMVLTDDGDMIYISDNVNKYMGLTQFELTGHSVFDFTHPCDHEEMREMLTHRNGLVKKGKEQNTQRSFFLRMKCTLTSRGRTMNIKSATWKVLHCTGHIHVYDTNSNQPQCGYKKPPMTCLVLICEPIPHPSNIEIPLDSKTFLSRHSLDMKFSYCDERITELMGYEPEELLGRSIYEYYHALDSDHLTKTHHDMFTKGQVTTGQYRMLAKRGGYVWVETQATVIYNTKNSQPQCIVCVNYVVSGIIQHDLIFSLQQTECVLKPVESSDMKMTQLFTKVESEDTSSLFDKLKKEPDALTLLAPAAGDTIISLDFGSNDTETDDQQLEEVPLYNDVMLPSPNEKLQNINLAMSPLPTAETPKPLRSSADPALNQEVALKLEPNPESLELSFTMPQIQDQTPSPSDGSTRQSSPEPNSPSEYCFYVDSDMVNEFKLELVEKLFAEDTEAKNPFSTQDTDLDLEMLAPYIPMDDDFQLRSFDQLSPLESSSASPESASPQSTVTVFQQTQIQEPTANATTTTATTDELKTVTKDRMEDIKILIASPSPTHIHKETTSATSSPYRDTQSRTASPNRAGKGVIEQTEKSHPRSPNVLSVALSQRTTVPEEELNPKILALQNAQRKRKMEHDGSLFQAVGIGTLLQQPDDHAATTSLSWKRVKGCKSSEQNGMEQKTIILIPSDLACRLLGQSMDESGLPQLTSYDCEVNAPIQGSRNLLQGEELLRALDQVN
# Procedure, shortened: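 HepG2, transient cis-reporter library, 24 h dosing. RNA → RT (oligo dT) → PCR → 6-FAM primer extension → HpaI → CE. Bidirectional curve fit vs DMSO.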
# [7] = molecular target: Hepatocyte nuclear factor 6 (Homo sapiens) (UniProt Q9UBC0); assay: ATG_HNF6_CIS: Attagene CIS-FACTORIAL HepG2 Assay for human Hepatocyte Nuclear Factor 6 (HNF6) (AID 2282952); details: HepG2 Attagene cis-factorial HNF6 reporter transcription; actives raise or lower the signal
# Sequence of Hepatocyte nuclear factor 6 (Homo sapiens) (Q9UBC0 whole entry, looked up, the tested form may be a part): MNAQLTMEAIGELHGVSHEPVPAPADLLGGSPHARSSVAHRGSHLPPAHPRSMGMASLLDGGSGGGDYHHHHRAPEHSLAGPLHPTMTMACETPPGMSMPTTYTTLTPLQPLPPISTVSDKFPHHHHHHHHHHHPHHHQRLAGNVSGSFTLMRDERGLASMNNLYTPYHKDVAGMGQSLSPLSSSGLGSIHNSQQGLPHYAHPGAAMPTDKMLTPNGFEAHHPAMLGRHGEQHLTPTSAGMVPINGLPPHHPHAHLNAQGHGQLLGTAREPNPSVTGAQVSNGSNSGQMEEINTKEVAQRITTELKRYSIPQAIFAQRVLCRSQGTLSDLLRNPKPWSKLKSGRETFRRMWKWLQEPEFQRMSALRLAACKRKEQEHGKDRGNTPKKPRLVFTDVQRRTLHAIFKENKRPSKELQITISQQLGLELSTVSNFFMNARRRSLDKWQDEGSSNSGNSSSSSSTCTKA
# Procedure, shortened: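 HepG2 cells transiently transfected with cis-element-driven multiplexed reporter units measuring endogenous transcription factor activity. After 24 h exposure, reporter mRNA quantified by RT-PCR, FAM-labelled fragments and capillary electrophoresis; bidirectional fitting versus DMSO.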
# [8] = molecular target: Heat shock factor protein 1 (Homo sapiens) (UniProt Q00613); assay: ATG_HSE_CIS: Attagene CIS-FACTORIAL HepG2 Assay for human Heat Shock Transcription Factor 1 (HSE) (AID 2282953); details: HepG2 HSE cis-reporter, Attagene RNA transcription; actives raise or lower the signal
# Sequence of Heat shock factor protein 1 (Homo sapiens) (Q00613 whole entry, looked up): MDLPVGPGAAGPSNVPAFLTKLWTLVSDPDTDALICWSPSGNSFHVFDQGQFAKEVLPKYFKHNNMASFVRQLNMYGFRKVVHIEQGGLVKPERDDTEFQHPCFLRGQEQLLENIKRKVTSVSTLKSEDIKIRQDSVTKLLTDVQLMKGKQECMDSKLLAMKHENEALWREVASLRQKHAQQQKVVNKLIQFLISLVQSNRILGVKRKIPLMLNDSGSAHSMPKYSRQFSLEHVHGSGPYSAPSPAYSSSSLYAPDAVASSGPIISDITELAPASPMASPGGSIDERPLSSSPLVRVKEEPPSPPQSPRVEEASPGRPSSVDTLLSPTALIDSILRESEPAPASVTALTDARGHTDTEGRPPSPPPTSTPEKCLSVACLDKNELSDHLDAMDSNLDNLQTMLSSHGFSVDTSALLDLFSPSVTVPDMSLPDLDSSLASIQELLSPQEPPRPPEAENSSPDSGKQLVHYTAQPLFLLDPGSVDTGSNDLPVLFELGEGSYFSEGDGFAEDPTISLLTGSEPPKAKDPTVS
# Procedure, shortened: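 Using HepG2 with transfected cis-driven reporter constructs, compound effects on endogenous factor activity are scored as reporter mRNA change at 24 h. Detection: RT-PCR, HpaI digestion, capillary electrophoresis; bidirectional fitting to DMSO.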
# [9] = ATG_MRE_CIS: Attagene CIS-FACTORIAL HepG2 Assay for human Metal Responsive Element (MRE) (AID 2282954); details: HepG2 MRE cis-reporter transcription, Attagene multiplex; actives raise or lower the signal
# Procedure, shortened: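 Transient MRTU transfection of HepG2 (FuGene 6); 24 h dosing; total RNA → oligo(dT) RT, PCR, 6-FAM primer extension, HpaI cut, CE. Bidirectional fit vs DMSO.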
# [10] = ATG_PBREM_CIS: Attagene CIS-FACTORIAL HepG2 Assay for human Phenobarbital-responsive Enhancer Module (PBREM) (AID 2282955); details: HepG2 PBREM cis-reporter, Attagene multiplexed transcription; actives raise or lower the signal
# Procedure, shortened: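 HepG2, transient MRTU transfection, 24 h dosing; RNA → oligo(dT) RT → PCR → 6-FAM extension → HpaI → CE. Bidirectional fit vs DMSO.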
# [11] = molecular target: Paired box protein Pax-6 (Homo sapiens) (UniProt P26367); assay: ATG_Pax6_CIS: Attagene CIS-FACTORIAL HepG2 Assay for human Paired Box 6 (PAX6) (AID 2282956); details: HepG2 CIS-FACTORIAL PAX6 reporter transcription, RNA readout; actives raise or lower the signal
# Sequence of Paired box protein Pax-6 (Homo sapiens) (P26367 whole entry, looked up): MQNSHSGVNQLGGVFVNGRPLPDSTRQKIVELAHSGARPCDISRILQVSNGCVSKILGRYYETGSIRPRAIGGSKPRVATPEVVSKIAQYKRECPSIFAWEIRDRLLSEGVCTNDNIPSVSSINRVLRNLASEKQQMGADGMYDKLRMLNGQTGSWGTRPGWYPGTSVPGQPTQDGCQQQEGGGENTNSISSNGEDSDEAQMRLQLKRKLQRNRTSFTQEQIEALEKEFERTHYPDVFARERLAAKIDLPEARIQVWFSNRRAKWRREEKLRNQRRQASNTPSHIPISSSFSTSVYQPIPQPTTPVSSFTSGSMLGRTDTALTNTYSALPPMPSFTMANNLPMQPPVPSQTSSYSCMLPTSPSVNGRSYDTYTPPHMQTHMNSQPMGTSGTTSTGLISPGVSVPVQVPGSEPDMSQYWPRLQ
# Procedure, shortened: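 HepG2 cells transiently transfected with multiplexed cis-promoter reporter units (endogenous TF activity) were dosed for 24 h. Reporter mRNA was quantified by RT-PCR, 6-FAM labeling, HpaI digestion and capillary electrophoresis; bidirectional fitting versus DMSO baseline.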
# [12] = ATG_PXRE_CIS: Attagene CIS-FACTORIAL HepG2 Assay for human Pregnane X Receptor Element (PXRE) (AID 2282957); details: HepG2 Attagene CIS-FACTORIAL PXRE reporter, mRNA; actives raise or lower the signal
# Procedure, shortened: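 HepG2 cells transiently transfected with cis-element-driven multiplexed reporter units; after 24 h chemical exposure, reporter mRNA measured by RT-PCR, 6-FAM labelling, HpaI digestion and capillary electrophoresis. Bidirectional fitting relative to DMSO.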
# [13] = ATG_PPRE_CIS: Attagene CIS-FACTORIAL HepG2 Assay for human Peroxisome Proliferator-activated Response Element (PPRE) (AID 2282958); details: HepG2 PPRE cis-element reporter, Attagene transcription factor profiling; actives raise or lower the signal
# Procedure, shortened: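 Transcript-level reporter induction in transfected HepG2 cells after 24 h chemical exposure, quantified by fluorescence from RT-PCR products separated by capillary electrophoresis.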
# [14] = ATG_RORE_CIS: Attagene CIS-FACTORIAL HepG2 Assay for human RAR-related Orphan Receptor Element (RORE) (AID 2282959); details: HepG2 Attagene cis-factorial RORE reporter, mRNA; actives raise or lower the signal
# Procedure, shortened: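 Multiplexed reporter assay measuring mRNA induction from a cis promoter element in transiently transfected HepG2 cells after 24 h treatment. Detection via RT-PCR and capillary electrophoresis fluorescence; DMSO serves as baseline.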
# [15] = ATG_Sox_CIS: Attagene CIS-FACTORIAL HepG2 Assay for human SRY-box transcription factor (SOX) (AID 2282960); details: HepG2 Attagene cis-factorial SOX reporter, mRNA; actives raise or lower the signal
# Procedure, shortened: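 Cells were transfected with reporter constructs under cis-regulatory promoters, then exposed to chemicals for 24 h. Reporter transcripts were quantified by fluorescence after RT-PCR and capillary electrophoresis; activity was fitted in both directions against DMSO.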
# [16] = molecular target: Transcription factor Sp1 (Homo sapiens) (UniProt P08047); assay: ATG_Sp1_CIS: Attagene CIS-FACTORIAL HepG2 Assay for human Specificity Protein 1 (Sp1) (AID 2282961); details: HepG2 Sp1 cis-reporter transcription, actives raise or lower the signal
# Sequence of Transcription factor Sp1 (Homo sapiens) (P08047 whole entry, looked up): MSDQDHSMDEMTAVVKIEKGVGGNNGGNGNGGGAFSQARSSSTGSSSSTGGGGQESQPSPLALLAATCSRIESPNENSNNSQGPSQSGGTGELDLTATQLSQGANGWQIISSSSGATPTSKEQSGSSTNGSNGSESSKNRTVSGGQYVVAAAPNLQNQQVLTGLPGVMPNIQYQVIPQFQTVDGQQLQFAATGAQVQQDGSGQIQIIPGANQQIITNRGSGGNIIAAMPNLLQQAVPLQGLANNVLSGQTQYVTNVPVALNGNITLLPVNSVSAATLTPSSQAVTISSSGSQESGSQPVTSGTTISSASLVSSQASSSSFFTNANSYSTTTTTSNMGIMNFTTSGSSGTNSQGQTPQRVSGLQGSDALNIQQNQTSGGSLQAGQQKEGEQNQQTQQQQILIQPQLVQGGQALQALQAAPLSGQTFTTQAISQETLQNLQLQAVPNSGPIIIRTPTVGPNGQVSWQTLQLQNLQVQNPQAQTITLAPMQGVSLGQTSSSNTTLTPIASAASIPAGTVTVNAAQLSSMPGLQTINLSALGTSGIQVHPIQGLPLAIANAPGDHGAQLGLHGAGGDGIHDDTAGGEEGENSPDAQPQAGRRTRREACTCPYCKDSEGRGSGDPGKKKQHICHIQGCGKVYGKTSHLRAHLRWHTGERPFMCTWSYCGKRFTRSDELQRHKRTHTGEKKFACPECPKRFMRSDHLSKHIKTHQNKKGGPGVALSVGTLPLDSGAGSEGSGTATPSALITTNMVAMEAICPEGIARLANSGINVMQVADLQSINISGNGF
# Procedure, shortened: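 Measures mRNA induction of an Sp1-linked reporter in HepG2 cells 24 h post-dosing. Multiplexed reporters read by RT-PCR and capillary electrophoresis; DMSO serves as negative control and baseline.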
# [17] = ATG_SREBP_CIS: Attagene CIS-FACTORIAL HepG2 Assay for human Sterol Regulatory Element Binding (SREBP) (AID 2282962); details: HepG2 Attagene cis-factorial SREBP reporter, mRNA; actives raise or lower the signal
# Procedure, shortened: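 HepG2 cells transiently transfected with multiplexed cis-element reporter units report endogenous transcription factor activity. After 24 h of chemical exposure, reporter mRNA was quantified by RT-PCR, 6-FAM labelling, HpaI digestion and capillary electrophoresis; bidirectional fits used DMSO as baseline.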
# [18] = molecular target: Signal transducer and activator of transcription 3 (Homo sapiens) (UniProt P40763); assay: ATG_STAT3_CIS: Attagene CIS-FACTORIAL HepG2 Assay for human Signal Transducer and Activator of Transcription 3 (STAT3) (AID 2282963); details: HepG2, Attagene cis-factorial STAT3 reporter transcription; actives raise or lower the signal
# Sequence of Signal transducer and activator of transcription 3 (Homo sapiens) (P40763 whole entry, looked up): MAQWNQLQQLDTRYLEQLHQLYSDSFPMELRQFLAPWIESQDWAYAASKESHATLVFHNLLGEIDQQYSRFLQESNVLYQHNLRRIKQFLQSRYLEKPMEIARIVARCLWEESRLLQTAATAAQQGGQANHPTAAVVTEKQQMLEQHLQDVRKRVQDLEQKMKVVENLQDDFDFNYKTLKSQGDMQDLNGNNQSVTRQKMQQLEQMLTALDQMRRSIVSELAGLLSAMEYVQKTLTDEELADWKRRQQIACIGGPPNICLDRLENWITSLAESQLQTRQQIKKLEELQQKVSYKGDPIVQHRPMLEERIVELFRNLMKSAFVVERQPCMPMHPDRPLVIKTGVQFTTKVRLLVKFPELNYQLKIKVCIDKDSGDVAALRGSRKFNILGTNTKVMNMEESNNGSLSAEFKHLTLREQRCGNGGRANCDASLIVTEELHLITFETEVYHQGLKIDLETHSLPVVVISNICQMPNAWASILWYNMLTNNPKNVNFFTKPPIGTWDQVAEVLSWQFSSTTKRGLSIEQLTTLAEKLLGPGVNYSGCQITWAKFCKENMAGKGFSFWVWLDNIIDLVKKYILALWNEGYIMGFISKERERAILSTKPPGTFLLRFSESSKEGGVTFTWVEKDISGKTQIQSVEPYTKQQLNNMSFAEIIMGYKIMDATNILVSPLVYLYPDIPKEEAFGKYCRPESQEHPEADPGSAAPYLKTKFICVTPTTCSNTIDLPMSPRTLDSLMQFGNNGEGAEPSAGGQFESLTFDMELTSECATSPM
# Procedure, shortened: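 Endogenous STAT3-responsive cis-element activity was read in transiently transfected HepG2 cells after 24 h treatment. Reporter transcripts were quantified via RT-PCR and capillary electrophoresis, with DMSO as negative control and bidirectional curve fitting.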
# [19] = ATG_TA_CIS: Attagene CIS-FACTORIAL HepG2 Assay for human TA Basal Promoter (AID 2282964); details: HepG2 Attagene CIS-factorial TA basal promoter reporter; actives raise or lower the signal
# Procedure, shortened: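 Transient MRTU transfection of HepG2 preceded 24 h compound exposure. Reporter mRNA levels were then read by RT-PCR with capillary electrophoresis, and this background-control endpoint was fitted bidirectionally to DMSO.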
compound,measurement,setting,value
C=Cc1cccc(C)c1,outcome,[1],inactive
same,outcome,[2],inactive
same,outcome,[3],inactive
same,outcome,[4],inactive
same,outcome,[5],inactive
same,outcome,[6],inactive
same,outcome,[7],inactive
same,outcome,[8],inactive
same,outcome,[9],inactive
same,outcome,[10],inactive
same,outcome,[11],inactive
same,AC50,[12],13.3 µM (active)
same,outcome,[13],inactive
same,outcome,[14],inactive
same,outcome,[15],inactive
same,outcome,[16],inactive
same,outcome,[17],inactive
same,outcome,[18],inactive
c1ccc2cnccc2c1,outcome,[1],inactive
same,outcome,[2],inactive
same,outcome,[3],inactive
same,outcome,[4],inactive
same,outcome,[5],inactive
same,outcome,[6],inactive
same,outcome,[7],inactive
same,outcome,[8],inactive
same,outcome,[9],inactive
same,outcome,[10],inactive
same,outcome,[11],inactive
same,AC50,[12],27.6 µM (active)
same,outcome,[13],inactive
same,outcome,[15],inactive
same,outcome,[16],inactive
same,outcome,[17],inactive
same,outcome,[18],inactive
same,outcome,[19],inactive
CC/C=C\CCOC(=O)c1ccccc1O,outcome,[1],inactive
same,outcome,[2],inactive
same,outcome,[3],inactive
same,outcome,[4],inactive
same,outcome,[5],inactive
same,outcome,[6],inactive
same,outcome,[7],inactive
same,outcome,[8],inactive
same,outcome,[9],inactive
same,outcome,[10],inactive
same,outcome,[11],inactive
same,outcome,[12],inactive
same,outcome,[13],inactive
same,outcome,[14],inactive
same,outcome,[15],inactive
same,outcome,[16],inactive
same,outcome,[17],inactive
same,outcome,[19],inactive
O=C1CCCCCCCCCCC1,outcome,[1],inactive
same,outcome,[2],inactive
same,outcome,[3],inactive
same,outcome,[4],inactive
same,outcome,[5],inactive
same,outcome,[6],inactive
same,outcome,[7],inactive
same,outcome,[8],inactive
same,outcome,[9],inactive
same,AC50,[10],22.2 µM (active)
same,outcome,[11],inactive
same,AC50,[12],8.96 µM (active)
same,outcome,[13],inactive
same,outcome,[14],inactive
same,outcome,[15],inactive
same,outcome,[16],inactive
same,outcome,[17],inactive
same,outcome,[18],inactive
same,outcome,[19],inactive
O=C(Cl)c1ccc(C(=O)Cl)cc1,outcome,[1],inactive
same,outcome,[2],inactive
same,outcome,[3],inactive
same,outcome,[4],inactive
same,outcome,[5],inactive
same,outcome,[6],inactive
same,outcome,[7],inactive
same,outcome,[8],inactive
same,outcome,[9],inactive
same,outcome,[10],inactive
same,outcome,[11],inactive
same,outcome,[12],inactive
same,outcome,[13],inactive
same,outcome,[14],inactive
same,outcome,[15],inactive
same,outcome,[16],inactive
same,outcome,[17],inactive
same,outcome,[18],inactive
same,outcome,[19],inactive
Nc1cccc(N)n1,outcome,[1],inactive
same,outcome,[2],inactive
same,outcome,[3],inactive
same,outcome,[4],inactive
same,outcome,[5],inactive
same,outcome,[6],inactive
same,outcome,[7],inactive
same,outcome,[8],inactive
same,outcome,[9],inactive
same,outcome,[10],inactive
same,outcome,[11],inactive
same,outcome,[12],inactive
same,outcome,[13],inactive
same,outcome,[14],inactive
same,outcome,[15],inactive
same,outcome,[16],inactive
same,outcome,[17],inactive
same,outcome,[19],inactive
C[Si](C)(C)N[Si](C)(C)C,outcome,[1],inactive
same,outcome,[2],inactive
same,outcome,[3],inactive
same,outcome,[4],inactive
same,outcome,[5],inactive
same,outcome,[6],inactive
same,outcome,[7],inactive
same,outcome,[8],inactive
same,outcome,[9],inactive
same,outcome,[10],inactive
same,outcome,[11],inactive
same,outcome,[12],inactive
same,outcome,[14],inactive
same,outcome,[15],inactive
same,outcome,[16],inactive
same,outcome,[17],inactive
same,outcome,[18],inactive
